Where a name gives a salt, the structure may show the parent alone.
How the values were obtained:
Test in all cases: thermal shift delta Tm vs DMSO control; higher = stronger stabilization (binding)
Details in all cases: 12.5 µM; protein concentration 2 µM
[1] = tested on: LOC_OS01G01410-cb001
Summary of the method: (§1)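 Thermal shift values come from differential scanning fluorimetry on purified rice kinase domains made in E. coli, with melting temperatures obtained from Boltzmann fits. Samples of 19.5 μl held 2 μM kinase, 100 mM potassium phosphate pH 7.5, 150 mM NaCl, 10% glycerol, 5 × SYPRO Orange and compound in DMSO, and were heated from 25°C to 95°C at 0.05°C/s. Each shift is a triplicate mean relative to the DMSO-only protein sample.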

[2] = tested on: LOC_OS01G02750-cb003
Summary of the method: as §1

[3] = tested on: LOC_OS01G10900-cb004
Summary of the method: as §1

[4] = tested on: LOC_OS01G13800-cb001
Summary of the method: as §1

[5] = tested on: LOC_OS01G14860-cb001
Summary of the method: as §1

[6] = tested on: LOC_OS01G21960-cb002
Summary of the method: as §1

[7] = tested on: LOC_OS01G39600-cb002
Summary of the method: as §1

[8] = tested on: LOC_OS01G48390-cb002
Summary of the method: as §1

[9] = tested on: LOC_OS01G51400-cb002
Summary of the method: as §1

[10] = tested on: T1, LOC_OS01G52050-cb004
T1 sequence (whole entry): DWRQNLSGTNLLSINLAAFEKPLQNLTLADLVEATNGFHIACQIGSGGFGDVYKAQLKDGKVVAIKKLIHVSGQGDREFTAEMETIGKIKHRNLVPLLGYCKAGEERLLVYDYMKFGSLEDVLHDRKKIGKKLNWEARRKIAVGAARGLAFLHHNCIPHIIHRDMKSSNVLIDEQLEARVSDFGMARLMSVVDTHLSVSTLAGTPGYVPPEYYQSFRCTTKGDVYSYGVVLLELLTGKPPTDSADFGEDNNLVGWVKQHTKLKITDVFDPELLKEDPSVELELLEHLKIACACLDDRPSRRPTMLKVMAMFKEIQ
Summary of the method: as §1

[11] = tested on: LOC_OS01G57100-cb003
Summary of the method: as §1

[12] = tested on: LOC_OS01G60330-cb001
Summary of the method: as §1

[13] = tested on: LOC_OS01G60700-cb002
Summary of the method: as §1

[14] = tested on: LOC_OS01G63280-cb003
Summary of the method: as §1

[15] = tested on: LOC_OS01G67340-cb003
Summary of the method: as §1

[16] = tested on: LOC_OS01G70970-cb002
Summary of the method: as §1

[17] = tested on: LOC_OS02G07810-cb001
Summary of the method: as §1

[18] = tested on: LOC_OS02G08530-cb003
Summary of the method: as §1

[19] = tested on: LOC_OS02G14120-cb001
Summary of the method: as §1

[20] = tested on: LOC_OS02G17970-cb001
Summary of the method: as §1
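Also: purified Escherichia coli-expressed rice kinase domain construct.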

## Cn1cnc2c(F)c(Nc3ccc(Br)cc3F)c(C(=O)NOCCO)cc21
[1]
  thermal shift delta Tm: 0.1 °C
[2]
  thermal shift delta Tm: 0.45 °C
[3]
  thermal shift delta Tm: 0.02 °C
[4]
  thermal shift delta Tm: -0.05 °C
[5]
  thermal shift delta Tm: 0.19 °C
[6]
  thermal shift delta Tm: 0.38 °C
[7]
  thermal shift delta Tm: 0.61 °C
[8]
  thermal shift delta Tm: 0.43 °C
[9]
  thermal shift delta Tm: 0.53 °C
[10]
  thermal shift delta Tm: 0.01 °C
[11]
  thermal shift delta Tm: 0.75 °C
[12]
  thermal shift delta Tm: 0.73 °C
[13]
  thermal shift delta Tm: 1.26 °C
[14]
  thermal shift delta Tm: 0.46 °C
[15]
  thermal shift delta Tm: 0.06 °C
[16]
  thermal shift delta Tm: 0.46 °C
[17]
  thermal shift delta Tm: 1.12 °C
[18]
  thermal shift delta Tm: 0.93 °C
[19]
  thermal shift delta Tm: -0.02 °C
[20]
  thermal shift delta Tm: 1.34 °C

## O=C(NOC[C@H](O)CO)c1ccc(F)c(F)c1Nc1ccc(I)cc1F
[1]
  thermal shift delta Tm: 1.23 °C
[2]
  thermal shift delta Tm: 0.99 °C
[3]
  thermal shift delta Tm: 0.49 °C
[4]
  thermal shift delta Tm: 0.45 °C
[5]
  thermal shift delta Tm: 0.5 °C
[6]
  thermal shift delta Tm: 0.89 °C
[7]
  thermal shift delta Tm: 0.66 °C
[8]
  thermal shift delta Tm: 0.89 °C
[9]
  thermal shift delta Tm: 0.22 °C
[10]
  thermal shift delta Tm: 0.59 °C
[11]
  thermal shift delta Tm: 0.81 °C
[12]
  thermal shift delta Tm: 1.22 °C
[13]
  thermal shift delta Tm: 1.23 °C
[14]
  thermal shift delta Tm: 0.57 °C
[15]
  thermal shift delta Tm: 0.04 °C
[16]
  thermal shift delta Tm: 0.46 °C
[17]
  thermal shift delta Tm: 1.39 °C
[18]
  thermal shift delta Tm: 1.15 °C
[19]
  thermal shift delta Tm: 1.04 °C
[20]
  thermal shift delta Tm: 0.52 °C

## N#CC1(c2ccc(NC(=O)c3cccnc3NCc3ccncc3)cc2)CCCC1 [Apatinib]
[1]
  thermal shift delta Tm: 1.1 °C
[2]
  thermal shift delta Tm: 0.48 °C
[3]
  thermal shift delta Tm: 0.27 °C
[4]
  thermal shift delta Tm: 0.11 °C
[5]
  thermal shift delta Tm: 0.52 °C
[6]
  thermal shift delta Tm: 0.5 °C
[7]
  thermal shift delta Tm: 0.01 °C
[8]
  thermal shift delta Tm: 0.55 °C
[9]
  thermal shift delta Tm: 0.33 °C
[10]
  thermal shift delta Tm: 0.12 °C
[11]
  thermal shift delta Tm: 1.62 °C
[12]
  thermal shift delta Tm: 0.33 °C
[13]
  thermal shift delta Tm: 0.74 °C
[14]
  thermal shift delta Tm: 5.6 °C
[15]
  thermal shift delta Tm: 0.6 °C
[16]
  thermal shift delta Tm: 0.01 °C
[17]
  thermal shift delta Tm: 1.02 °C
[18]
  thermal shift delta Tm: 0.96 °C
[19]
  thermal shift delta Tm: 0.6 °C
[20]
  thermal shift delta Tm: -0.16 °C

## COc1cccc2cc(-c3nc([C@H]4CC[C@H](C(=O)O)CC4)n4ncnc(N)c34)[nH]c12
[1]
  thermal shift delta Tm: 0.94 °C
[2]
  thermal shift delta Tm: 0.05 °C
[3]
  thermal shift delta Tm: 0.36 °C
[4]
  thermal shift delta Tm: -0.29 °C
[5]
  thermal shift delta Tm: 0.44 °C
[6]
  thermal shift delta Tm: 0.7 °C
[7]
  thermal shift delta Tm: 0.94 °C
[8]
  thermal shift delta Tm: 0.31 °C
[9]
  thermal shift delta Tm: 0.16 °C
[10]
  thermal shift delta Tm: 0.07 °C
[11]
  thermal shift delta Tm: 2.68 °C
[12]
  thermal shift delta Tm: 0.91 °C
[13]
  thermal shift delta Tm: 0.9 °C
[14]
  thermal shift delta Tm: 1.4 °C
[15]
  thermal shift delta Tm: 1.05 °C
[16]
  thermal shift delta Tm: 0.4 °C
[17]
  thermal shift delta Tm: 1.58 °C
[18]
  thermal shift delta Tm: 1.17 °C
[19]
  thermal shift delta Tm: 0.19 °C
[20]
  thermal shift delta Tm: 0.71 °C

## CCOc1cn(-c2ccc(F)cc2C)nc1C(=O)Nc1ccc(Oc2ccnc3cc(OC)c(OC)cc23)c(F)c1
[1]
  thermal shift delta Tm: 0.08 °C
[2]
  thermal shift delta Tm: 1.86 °C
[3]
  thermal shift delta Tm: 0.01 °C
[4]
  thermal shift delta Tm: -0.07 °C
[5]
  thermal shift delta Tm: 0.5 °C
[6]
  thermal shift delta Tm: -0.29 °C
[7]
  thermal shift delta Tm: 0.58 °C
[8]
  thermal shift delta Tm: 0.48 °C
[9]
  thermal shift delta Tm: 0.45 °C
[10]
  thermal shift delta Tm: 2.08 °C
[11]
  thermal shift delta Tm: 0.32 °C
[12]
  thermal shift delta Tm: 1.07 °C
[13]
  thermal shift delta Tm: 0.34 °C
[14]
  thermal shift delta Tm: 0.6 °C
[15]
  thermal shift delta Tm: 0.43 °C
[16]
  thermal shift delta Tm: 0.98 °C
[17]
  thermal shift delta Tm: 0.56 °C
[18]
  thermal shift delta Tm: 1.15 °C
[19]
  thermal shift delta Tm: 2.96 °C
[20]
  thermal shift delta Tm: 0.55 °C

## Nc1ncccc1-c1nc2ccc(-c3ccccc3)nc2n1-c1ccc(C2(N)CCC2)cc1 [Miransertib (ARQ 092) HCl]
[1]
  thermal shift delta Tm: 0.37 °C
[2]
  thermal shift delta Tm: 2.32 °C
[3]
  thermal shift delta Tm: 0.6 °C
[4]
  thermal shift delta Tm: -0.45 °C
[5]
  thermal shift delta Tm: 0.59 °C
[6]
  thermal shift delta Tm: 0.09 °C
[7]
  thermal shift delta Tm: 0.14 °C
[8]
  thermal shift delta Tm: 0.09 °C
[9]
  thermal shift delta Tm: 0.08 °C
[10]
  thermal shift delta Tm: 0.78 °C
[11]
  thermal shift delta Tm: -0.19 °C
[12]
  thermal shift delta Tm: 0.58 °C
[13]
  thermal shift delta Tm: -0.42 °C
[14]
  thermal shift delta Tm: -0.11 °C
[15]
  thermal shift delta Tm: 0.08 °C
[16]
  thermal shift delta Tm: 0.38 °C
[17]
  thermal shift delta Tm: -1.04 °C
[18]
  thermal shift delta Tm: 0.49 °C
[19]
  thermal shift delta Tm: 1.05 °C
[20]
  thermal shift delta Tm: -0.46 °C
